Holding throughout (experiment): NCI-60 one-dose screen, 48 h (100 = growth as untreated, 0 = no growth, -100 = all killed)
Common to all, as to settings: 10 µM unless noted

Experiment [1] concerns NCI-H23 lung.
Experiment [2] relates to NCI-H226 lung.
Experiment [3] has as its system HOP-62 NSCLC.
The test system of experiment [4] is NCI-H460 lung.
The subject of experiment [5] is HOP-92 NSCLC.
The subject of experiment [6] is NCI-H522 lung.
Experiment [7] deals with A549/ATCC NSCLC.
In experiment [8] the test system is 786-0 renal.
Experiment [9] has as its system COLO 205 colon.
Experiment [10] has as its system DU-145 prostate.
Experiment [11] deals with K-562 leukemia.
Experiment [12] has as its system MALME-3M melanoma.
Experiment [13] deals with MDA-MB-231 breast.
For experiment [14], the system named is RXF 393 renal.
The test system of experiment [15] is SF-268 CNS.
Experiment [16] deals with SF-295 CNS.
Experiment [17] has as its system SF-539 CNS.
The test system of experiment [18] is UACC-257 melanoma.
Experiment [19] deals with M14 melanoma.

About 83,000 compounds went through this panel and 20% of them were active in at least one assay; those are over-represented in the sample as a whole.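 Step 1: grow cells in 96-well plates. Step 2: add test compound at a single concentration. Step 3: incubate 48 h. Step 4: record percent growth.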 Values without a mark were called inactive. Calls of active or inactive are those of the source. How the source made its calls: active means growth percent below 10; inactive means the rest.

In the case of `NC1=NC2(CCCC2)N(c2ccc(S(=O)(=O)Nc3nccs3)cc2)C(N)=N1`, the growth in experiment [1] was 101%; in experiment [2] it was 100%; in [3] it was 110%; in experiment [4], 102%; in experiment [5], 113%; in experiment [6] it was 102%. Moreover, the growth in experiment [7] was 104%; in experiment [8], 105%; in experiment [9] it was 113%; in [10], 111%; in experiment [11], 96.5%; in experiment [12] it was 101%. Besides, the growth in [13] is 100%; in [14] it was 104%; in [15] it was 105%; in experiment [16], 104%; in experiment [17], 95%; in [18], 101%. Also, the growth in experiment [19] is 108%.
For `Cc1ccc2c(n1)C(=O)C(Cl)=C(Nc1ccc(C#N)cc1)C2=O`, the growth in experiment [1] is 92.3%; in [2], 98.3%; in experiment [3], 115%; in experiment [4] it was 100%; in [5] it was 126%; in [6] it was 52.4%. For the same molecule, the growth was 106% in experiment [7]; 80.4% in [8]; 79.6% in experiment [9]; 112% in experiment [10]; 5.72% (active) in experiment [11]; 27% in experiment [12]. In addition, the growth is 92.3% in experiment [13]; 92.1% in experiment [14]; 97% in [15]; 118% in experiment [16]; 100% in experiment [17]; 74.8% in [18]. The growth in experiment [19] was 86.2%.
Regarding `CC1(C)CC[C@]2(C(=O)NCCCCCCN(CCCN)CCCN)CC[C@]3(C)C(=CC[C@@H]4[C@@]5(C)CC[C@H](O)C(C)(C)[C@@H]5CC[C@]43C)[C@@H]2C1`, the growth in experiment [1] was 105%; in experiment [2], 100%; in experiment [3], 111%; in experiment [4] it was 102%; in experiment [5], 101%; in experiment [6], 101%. The growth in [7] was 93.1%; in [8], 91.5%; in experiment [10], 107%; in experiment [11], 109%; in experiment [12], 103%; in experiment [13] it was 93.7%. Moreover, the growth in experiment [14] was 113%; in [15], 97.2%; in experiment [16], 105%; in experiment [17] it was 102%; in [18], 97.6%; in [19], 105%.
Turning to `CCOP(=O)(OCC)OC[C@]12CCC(C)(C)C[C@H]1C1=CC[C@@H]3[C@@]4(C)CC[C@H](OP(=O)(OCC)OCC)C(C)(C)[C@@H]4CC[C@@]3(C)[C@]1(C)CC2`, the growth in [1] is 53.9%; in [2], 66.1%; in [3], 82.9%; in experiment [4] it was 51.3%; in [5] it was 27.9%; in [6], 51.5%. In addition, the growth in experiment [7] was 44.3%; in [8], 66.3%; in [9], 66.6%; in experiment [10], 83.1%; in experiment [11], 28.9%; in experiment [12], 62.6%. Besides, the growth in [13] was 50.2%; in experiment [14], 74.9%; in experiment [15], 73.1%; in experiment [16] it was 51.8%; in experiment [17], 66.9%; in experiment [18], 55%. Also, the growth in experiment [19] was 51.9%.
With `O=C1[C@H]2Cc3c([nH]c4ccccc34)[C@H](c3ccc(Br)cc3)N2C(=O)CN1C1CCN(CC2CCCCC2)CC1`, the growth in experiment [1] is 83.5%; in experiment [2] it was 92.5%; in experiment [3], 82.2%; in experiment [4] it was 54.1%; in [5] it was 77.2%; in experiment [6], 83.6%. In addition, the growth in experiment [7] was 79.4%; in experiment [8], 83.4%; in [9] it was 81.3%; in experiment [10], 79.4%; in [11] it was 6.13% (active); in experiment [12] it was 72.5%. Besides, the growth in [13] was 76.5%; in experiment [14], 62.6%; in experiment [15], 66.8%; in experiment [16], 113%; in [17], 75.3%; in experiment [18] it was 97.4%. The growth in experiment [19] is -17.4% (active).
Take `O=C(/C=C/c1csc(Br)n1)NO`: the growth in experiment [1] is 38.4%; in [2] it was 82.9%; in experiment [3] it was 35.5%; in experiment [4], 25.7%; in experiment [5], -2.53% (active); in [6], 7.37% (active). For the same molecule, the growth is 23.5% in experiment [7]; 52.3% in experiment [8]; 11.6% in [9]; 25% in experiment [10]; 9.85% (active) in experiment [11]; 1% (active) in [12]. In addition, the growth was 34.1% in [13]; -15.9% (active) in experiment [14]; 57.6% in experiment [15]; 7.79% (active) in experiment [16]; 35.4% in [17]; 22.3% in experiment [18]. Moreover, the growth in [19] was 27.1%.
For `CCCNNC(=O)c1ccc(-c2ccc(NC(=O)CCCCCCC(=O)N[C@H](C(=O)N3C[C@H](O)C[C@H]3C(=O)N[C@@H](C)c3ccc(-c4scnc4C)cc3)C(C)(C)C)cc2)cc1`, the growth in experiment [1] was 37.3%; in [2] it was 46.5%; in experiment [3], 27.8%; in [4], 31.8%; in experiment [5] it was -26.7% (active); in experiment [6], 10%. In addition, the growth in [7] is 72.4%; in [8] it was 36.9%; in experiment [9], -31.1% (active); in experiment [10] it was 32.4%; in experiment [11], 15.5%; in [12] it was 32%. For the same molecule, the growth is 24.1% in experiment [13]; -33% (active) in [14]; 46.3% in experiment [15]; 46.8% in [16]; 27.3% in experiment [17]; 23.6% in experiment [18]. Further, in [19], the growth is 39.8%.
Take `C[C@H]1OCC2(CCN(c3cnc(C(=O)Nc4cc(F)cc5cccnc45)cn3)CC2)[C@H]1N`: the growth in experiment [1] is 75.3%; in experiment [2], 80%; in experiment [3], 84.1%; in experiment [4] it was 89.1%; in experiment [5], 34.7%; in [6], 31.6%. Moreover, the growth in experiment [7] was 77.3%; in [8], 60.1%; in experiment [9], 13.3%; in [10] it was 78.2%; in [11] it was 6.28% (active); in experiment [12] it was 48.1%. The growth was 31.6% in [13]; 58.4% in experiment [14]; 72.2% in [15]; 92.2% in experiment [16]; 68.4% in experiment [17]; 101% in [18]. The growth in experiment [19] was 71.2%.

The values above are taken from PubChem BioAssay (NCI).
